Structures are written as SMILES. Among all 320,000 compounds or so, about 2,100 (0.66%) were called active. About 53% were inconclusive and are not listed. Calls follow the shape of the dose curve; as a rule, active = well fitted inhibition curve with a large enough effect in the signal ratio, with a control signal flat (not every such curve was filed as active); inconclusive = small, poorly fitted or top-dose-only effect, or effect the other way, or a change in a side signal; inactive = flat fitted curve, though single readings scatter; the % refers to the signal ratio. What follows is part of a selection rich in actives, with near analogues and random picks from the rest.
Potency is read from the fitted curve at half-maximal effect.

The experiment can be described thus: qHTS Assay for Lipid Storage Modulators in Drosophila S3 Cells.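 As to cell number change: cells counted by Cell Tracker Red CMTPX staining in the red channel.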 As to lipid storage change, negative = inhibition: % is scaled to controls: 0 for no effect and ±100 for the full control effect. The following applies: BODIPY lipid droplet fluorescence, 18-24 h, cells fed with added oleic acid; cell number change: measured here: cell count max response; series mostly up to 46.1 µM; lipid storage change, negative = inhibition: at the top concentration. The text has this: NIH Molecular Libraries Probe Production Centers Network [MLPCN] NIH Chemical Genomics Center [NCGC] MLPCN Grant: 1 R03 MH085686-01 Assay Submitter (PI): Beller, Mathias; Max-Planck-Institut fur Biophysikalische Chemie NCGC Assay Overview: Storing lipids as a reservoir for energy or the anabolism of elementary metabolites is a common feature of probably all cells and is conserved from bacteria to humans. The universal cellular lipid storage organelle is the so-called lipid storage droplet (LD). Although ubiquitous, LDs share a simple structure composed of a hydrophobic core that harbors the storage lipids, which is shielded by a droplet-specific phospholipid monolayer to which proteins are attached. The current model of LD biogenesis involves an incorporation of the lipid core into the membrane leaflets of the endoplasmic reticulum (ER) followed by a subsequent budding-like maturation of a LD, which ultimately pinches off. Once released, LD volume can increase by localized lipogenesis or fusion of existing droplet. Storage lipids are re-mobilized enzymatically by lipase activity. Lipase regulation in the adipocyte is heavily studied and involves multiple components including catecholamine signaling, the LD-associated proteins Perilipin and comparative gene identification (CGI-58) and at least two lipases named hormone sensitive lipase (HSL) and adipocyte triglyceride lipase (ATGL). LD regulation outside of the adipocyte is poorly understood and only few components are known. However, there is an urgent need to learn more about ectopic fat depots as mislocalized storage of lipids, for example in the liver or muscle, is an eminent health problem associated with insulin resistance or the metabolic syndrome. We developed a laser-scanning cytometer assay to enable 1,536-well screening and combined the results of the small molecules screen with an RNAi database based on lipid storage.
Triacsin C (Sigma-Aldrich T-4540), an inhibitor of long-chain fatty acyl CoA synthetase that blocks synthesis of triglycerides, was used as a positive control for lipid under-storage. A total of 23 nL of compound solution of different concentrations were transferred to the assay plates using a Kalypsys pin tool equipped with a 1,536-pin array containing 10-nL slotted pins (FP1S10, 0.457-mm diameter, 50.8 mm long; V&P Scientific). One microliter of oleic acid (400 uM) was added, and the plate was lidded with stainless steel rubber gasket lined lids containing pinholes. […] Fluorescence was detected by excitation of the fluorophores with a 488-nm laser on an Acumen Explorer (TTP Lab Tech). The total intensity in channel 2 (500-530 nm) reflected lipid droplet accumulation. Cells were detected using channel 3 (575-640 nm) with 5-um width and 100-um depth filters. The ratio of the number of objects in PMT channel 2 over the number of objects in PMT channel 3 was also calculated. Percent activity was computed relative to an internal control (100% inhibited lipid droplet deposition due to the presence of 20 uM Triacsin C), which was added to 32 wells/plate.
Consider `CCN(CC)CC(=O)N1CCCC(N2CCN(c3cccc(C(F)(F)F)c3)CC2)C1` (stereo not given), for which the “lipid storage change, negative = inhibition” value was 12.5% (inactive) and the cell number change was determined as 21%. `Cc1oc2c(c1C(=O)NC(Cc1c[nH]c3ccccc13)C(=O)O)CCCC2` (stereo not given): the call was inactive and the cell number change was determined as 18%.

Turning to `COc1ccc(C2=CC(=O)C[C@H](c3ccc(F)cc3)C2)cc1OC`, the “lipid storage change, negative = inhibition” value is -2.63% (inactive) and the cell number change is -2.7%. The like results for `Cc1ccc(C(=O)NCc2ccco2)cc1S(=O)(=O)N1CCCC1` were, in that order, -9.67% (inactive) and 15%. The like results for `Cc1[nH]c2ccccc2c1C(=O)C(=O)N1CCN(c2ccccc2)CC1` were, in that order, -1.16% (inactive) and 8.19%. For `COc1ccc(NCc2nnc(SCC(=O)Nc3ccc(OC)cc3OC)o2)cc1`, the “lipid storage change, negative = inhibition” value was 8.16% (inactive) and the cell number change is 8.92%. The like results for `CCCCC1C2C(=O)N(c3ccc(C)cc3)C(=O)C2ON1c1ccccc1` (stereo not given) were, in that order, 0.528% (inactive) and 7.09%. On to `CSc1nc(SCC(=O)O)c2c3c(sc2n1)COC(C)(C)C3`, for which the “lipid storage change, negative = inhibition” value was 21.3% (inactive) and the cell number change was 9.24%. For `Cc1sc(NC(=O)c2ccco2)c(C(c2cccnc2)N2CCCC2)c1C` (stereo not given), the “lipid storage change, negative = inhibition” value was -15.8% (inactive) and the cell number change came to -20.2%. On to `Fc1ccc(CN2CCN(C(c3ccccc3)c3ccccc3)CC2)cc1`, for which the Potency is 16.4 µM (active) and the cell number change was determined as -21.3%. For the compound `Cc1ccc(S(=O)(=O)CCc2nc3ccccc3s2)cc1C`, the Potency is 18.4 µM (active) and the cell number change was 19.6%. As for `Cn1c(N)c(C(=O)COC(=O)c2ccc(Cl)c(S(=O)(=O)N3CCCC3)c2)c(=O)n(C)c1=O`, the “lipid storage change, negative = inhibition” value is -8.77% (inactive) and the cell number change came out at 1.25%. As for `CN(C)c1c2ccccc2nc2c(F)c(F)c(F)c(F)c12`, the “lipid storage change, negative = inhibition” value was 0.999% (inactive) and the cell number change came out at -0.117%. `FC(F)(F)c1cccc(NC(=S)NC2CCCC2)c1`: the Potency was 18.4 µM (active) and the cell number change was -29.3%. With `COc1cc(/C=C/C(=O)N2C(=O)c3cccc(N)c3C2=O)cc(OC)c1OC`, the Potency was 5.17 µM (active) and the cell number change is -14.5%. On to `O=C(O)Cc1sc(Nc2cccc3ccccc23)nc1-c1ccccc1`, for which the Potency is 0.092 µM (active) and the cell number change was 25.4%.

Regarding `O=C(NCCCN1CCOCC1)c1ccc2ccccc2c1`, the outcome was “inactive [at 0.0737 µM]”. `N/C(=N\OC(=O)C12CC3CC(CC(C3)C1)C2)c1ccncc1`: the result was inactive and the cell number change was -16.5%.

In the case of `CCc1ccc(-c2cc(C)no2)cc1S(=O)(=O)N1CCN(c2ccccc2OC)CC1`, the compound was called inactive and the cell number change is 23.3%. On to `Cc1cc(C)c(C)c(S(=O)(=O)N2CCC(C(=O)N3CCCC3)CC2)c1C`, for which the “lipid storage change, negative = inhibition” value is -11% (inactive) and the cell number change was 0.752%.

Consider `Cn1c(C(=O)N2CCN(c3ccc(Cl)cc3)CC2)cc2c(=O)[nH]c3ccccc3c21`, for which the “lipid storage change, negative = inhibition” value is -2.56% (inactive) and the cell number change is 18.3%. `O=C1NCCN1C(=O)C12CC3CC(CC(C3)C1)C2`: the “lipid storage change, negative = inhibition” value is 0.211% (inactive) and the cell number change was -1.76%.

Take `COc1cccc(/C(C)=N/NC(=O)c2cc(-c3cccnc3)nc3ccccc23)c1`: the “lipid storage change, negative = inhibition” value was 14.6% (inactive) and the cell number change is 11.2%. As to `CC(=O)N1CCc2cc(S(=O)(=O)CCC(=O)N3CCN(c4ccccn4)CC3)ccc21`, the “lipid storage change, negative = inhibition” value was 11.4% (inactive) and the cell number change came out at 3.02%.

Take `CC(C)c1ccc2c(c1)C1Cc3ccccc3C1N2` (stereo not given): the Potency was 9.2 µM (active).

Turning to `CC1=C(C(=O)N(C)C)C(c2ccc(N3CCOCC3)cc2)NC(=O)N1` (stereo not given), the “lipid storage change, negative = inhibition” value is 10.6% (inactive). As to `COc1ccc(Br)cc1CSC(=N)N`, the “lipid storage change, negative = inhibition” value was 1.61% (inactive) and the cell number change is 1.43%. On to `COc1cc(C(=O)OCC(=O)Nc2cccc(S(=O)(=O)N3CCOCC3)c2)ccc1OCC(C)C`, for which the “lipid storage change, negative = inhibition” value was 15% (inactive) and the cell number change is 0.792%. For `COC(=O)c1ccc2nc(NC(=O)C(C)(C)C)sc2c1`, the “lipid storage change, negative = inhibition” value was -12.8% (inactive) and the cell number change is -18.4%. With `Cc1nc2oc3ccc(F)cc3c(=O)c2cc1C(=O)O`, the result was inactive and the cell number change was 9.45%.

As for `COc1ccc(/C=C/c2c(-c3ccc(OC)cc3)oc3cccnc23)cc1`, the call was inactive and the cell number change is -16.2%. Take `COCCNc1nnc(Cc2ccc(Cl)cc2)c(=O)[nH]1`: the compound was called inactive and the cell number change came to -0.278%. Consider `Cc1ccc(-n2nc3c(=O)n(CC(=O)NCCCc4ccccc4)nc(C)c3c2C)cc1`, for which the Potency was 18.4 µM (active) and the cell number change is 21%. Regarding `COc1ccccc1CNC(=O)C(C)n1nc(C)c2c(C)n(-c3ccccc3)nc2c1=O` (stereo not given), the Potency is 5.8 µM (active) and the cell number change turned out to be -4.13%.

For `Cc1ccc(S(=O)(=O)c2c(C)cc(C)[nH]c2=O)c(C)c1`, the “lipid storage change, negative = inhibition” value is -7.93% (inactive) and the cell number change is 17.9%. For `COCCCn1c(C)nnc1-c1cnn(-c2ccccc2)c1N`, the “lipid storage change, negative = inhibition” value was 10.4% (inactive) and the cell number change came out at 22.6%. The matching figures for `O=C(NCC1CC1)c1onc(CSc2ccc(F)cc2)c1C(=O)NCC1CC1`: -7.02% (inactive) and 10.6%. For `COCCC(=O)NC12CC3CC(CC(C3)C1)C2`, the “lipid storage change, negative = inhibition” value is -13.5% (inactive) and the cell number change was -7.91%. For the compound `CCCc1nc(SCC(=O)N2CCc3ccccc3C2)c2ccccc2n1`, the “lipid storage change, negative = inhibition” value is -4.35% (inactive) and the cell number change is -13.9%. Consider `CCc1cccc(NC(=O)c2ccc3c(=O)n4c(nc3c2)CCCCC4)c1`, for which the “lipid storage change, negative = inhibition” value is 5.18% (inactive) and the cell number change is -2.31%.

For `CC(C)Oc1ccccc1C(=O)NC(CO)C(=O)O` (stereo not given), the “lipid storage change, negative = inhibition” value is 7.17% (inactive) and the cell number change amounted to -13.9%. Regarding `O=C(c1ccccc1)N1CCN(C2CCCCCC2)CC1`, the Potency is 25.9 µM (active) and the cell number change was -3.45%. In the case of `O=C(c1ccncc1)N1CCN(C(=O)c2cccc3ccccc23)CC1`, the “lipid storage change, negative = inhibition” value is 13.3% (inactive) and the cell number change came out at 6.28%. Turning to `COc1ccc(C(=O)CCN2CCCC(C)C2)cc1` (stereo not given), the Potency was 11.6 µM (active) and the cell number change is -14.2%.

The values are drawn from PubChem BioAssay AID2685 (National Center for Advancing Translational Sciences (NCATS), 2010).
